{"source": "PubChem BioAssay (Tox21)", "note": "Records with an inconclusive call do not appear. A number with no mark means an inactive call. Unless noted, calls come from the whole dose curve. % is set by controls: 0 for no effect and ±100 for the full control effect.", "data": [{"system": "not listed separately", "experiment": "qHTS assay to identify small molecule antagonists of the sonic hedgehog signaling (Shh) pathway (AID 1259369); note: nearly all actives have a fitted effect of over 45% in size", "conditions": "NIH/3T3 Gli1-Luc reporter, Shh antagonist, luminescence 24 h; series mostly up to 92.4 µM; activity change, negative = inhibition: at the top concentration", "summary_of_the_method": "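Screening used 3T3Gli1-Luc cells at 2,000 per well, compounds delivered in DMSO, and conditioned medium as agonist stimulus; plates incubated 24hr at 37 C and 5% CO2 before a 30min luciferase step.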", "values": [{"smiles": "CN(C)c1cc(NC(=O)CNC(C)(C)C)c(O)c2c1C[C@H]1C[C@H]3[C@H](N(C)C)C(=O)C(C(N)=O)=C(O)[C@@]3(O)C(=O)C1=C2O", "activity change, negative = inhibition": "15.5% [at 42.5 µM]"}, {"smiles": "O=C[C@@H](O)[C@H](O)[C@H](O)CO", "activity change, negative = inhibition": "-8.59%"}, {"smiles": "CCCCS", "activity change, negative = inhibition": "16%"}, {"smiles": "C=COCCCCO", "activity change, negative = inhibition": "-11.8%"}, {"smiles": "CN1C(CCl)Nc2cc(Cl)c(S(N)(=O)=O)cc2S1(=O)=O", "note": "(stereo unspecified)", "activity change, negative = inhibition": "-0.677% [at 42.5 µM]"}, {"smiles": "CCCCN1C(=O)c2ccccc2C1=O", "activity change, negative = inhibition": "0.677%"}, {"smiles": "Cc1cc(=O)oc2cc(O[C@@H]3SC[C@@H](O)[C@H](O)[C@H]3O)ccc12", "activity change, negative = inhibition": "-0.736% [at 42.5 µM]"}, {"smiles": "C/C=C(\\C)C=O", "activity change, negative = inhibition": "12.9%"}, {"smiles": "COc1cnc(NS(=O)(=O)c2ccc(N)cc2)nc1", "activity change, negative = inhibition": "24.7% [at 42.5 µM]"}, {"smiles": "COC(=O)/C=C(\\C)CCC=C(C)C", "activity change, negative = inhibition": "-16%"}, {"smiles": "Cc1cc(O)c(Cl)cc1C", "activity change, negative = inhibition": "13.5%"}, {"smiles": "NNC(=O)OCc1ccccc1", "activity change, negative = inhibition": "-35.4%"}, {"smiles": "CC(=O)c1c(C)cc(C(C)(C)C)cc1C", "activity change, negative = inhibition": "-2.1%"}, {"smiles": "COc1ccc2cc(CCC(C)=O)ccc2c1", "activity change, negative = inhibition": "17.2% [at 42.5 µM]"}, {"smiles": "CN(C)CCc1c[nH]c2ccc(CS(=O)(=O)N3CCCC3)cc12", "activity change, negative = inhibition": "-29% [at 42.5 µM]"}, {"smiles": "CCOC(=O)CN1CCCC1=O", "activity change, negative = inhibition": "-8.44% [at 42.5 µM]"}, {"smiles": "CCCCCCCCCCCCCCCCN(C)C", "activity change, negative = inhibition": "-28.7% [at 8.39 µM]"}, {"smiles": "C[C@@H]1NC(=O)[C@@H](N)CNC(=O)[C@H](C2CCNC(N)=N2)NC(=O)/C(=C/NC(N)=O)NC(=O)[C@H](CNC(=O)C[C@@H](N)CCCN)NC1=O", "note": "(stereo partly specified)", "activity change, negative = inhibition": "22.6% [at 0.349 µM]"}, {"smiles": "CCCCC(O)/C=C(C)/C=C/C=C/C(=O)N1CCCC1=O", "note": "(stereo unspecified)", "activity change, negative = inhibition": "5.55% [at 42.5 µM]"}, {"smiles": "CCc1ncc(C)[nH]1", "activity change, negative = inhibition": "7.12%"}, {"smiles": "CCCCCCCCCCCC(C)=O", "activity change, negative = inhibition": "0%"}, {"smiles": "CC[C@@]1(c2ccccc2)NC(=O)N(C)C1=O", "activity change, negative = inhibition": "64.5% [at 42.5 µM]"}, {"smiles": "CCCC(=O)OC", "activity change, negative = inhibition": "12.1%"}, {"smiles": "CC(C)(C)OC=O", "activity change, negative = inhibition": "8.98%"}, {"smiles": "Cc1cc(C)c(N)c(Cl)c1", "activity change, negative = inhibition": "28.9%"}, {"smiles": "C=CCON/C(CCC)=C1\\C(=O)CC(C)(C)C(C(=O)OC)=C1O", "activity change, negative = inhibition": "0%"}, {"smiles": "CN1CCN(C(=O)C2CCCCC2)CC1", "activity change, negative = inhibition": "8.03% [at 42.5 µM]"}, {"smiles": "O=C1c2ccccc2C(=O)N1CO", "activity change, negative = inhibition": "22.2%"}, {"smiles": "C=CC(C)(CCC=C(C)C)OC(=O)C(C)C", "note": "(stereo unspecified)", "activity change, negative = inhibition": "7.29%"}, {"smiles": "CCOC(=O)CC(C(C)=O)C(C)=O", "activity change, negative = inhibition": "11.4%"}, {"smiles": "COC(=O)c1cc(Cl)c(NC(C)=O)cc1OC", "activity change, negative = inhibition": "-10.8% [at 42.5 µM]"}, {"smiles": "Cc1nnc(C(=O)NC(C)(C)c2nc(C(=O)NCc3ccc(F)cc3)c(O)c(=O)n2C)o1", "activity change, negative = inhibition": "6.25% [at 42.5 µM]"}, {"smiles": "Cc1ccc2cccnc2c1", "activity change, negative = inhibition": "-0.916%"}, {"smiles": "CCCCN(CCCC)CCCCCCN(CCCC)CCCC", "activity change, negative = inhibition": "14.8%"}, {"smiles": "CC1(C)S[C@@H]2[C@H](NC(=O)Cc3ccccc3)C(=O)N2[C@H]1C(=O)O", "note": "(tested in a mixture with another compound)", "activity change, negative = inhibition": "22.1% [at 42.5 µM]"}, {"smiles": "CCN1CCN(C(=O)N[C@@H](C(=O)N[C@@H]2C(=O)N3C(C(=O)O)=C(CSc4nnnn4C)CS[C@H]23)c2ccc(O)cc2)C(=O)C1=O", "activity change, negative = inhibition": "18.3% [at 42.5 µM]"}, {"smiles": "COc1cc(OC)cc(OC)c1", "activity change, negative = inhibition": "26.5% [at 42.5 µM]"}, {"smiles": "Cc1ccc(N)nc1", "activity change, negative = inhibition": "17.3%"}]}, {"biological_target": "Estrogen receptor beta (Homo sapiens) (UniProt Q92731)", "sequence (Q92731 whole entry, looked up)": "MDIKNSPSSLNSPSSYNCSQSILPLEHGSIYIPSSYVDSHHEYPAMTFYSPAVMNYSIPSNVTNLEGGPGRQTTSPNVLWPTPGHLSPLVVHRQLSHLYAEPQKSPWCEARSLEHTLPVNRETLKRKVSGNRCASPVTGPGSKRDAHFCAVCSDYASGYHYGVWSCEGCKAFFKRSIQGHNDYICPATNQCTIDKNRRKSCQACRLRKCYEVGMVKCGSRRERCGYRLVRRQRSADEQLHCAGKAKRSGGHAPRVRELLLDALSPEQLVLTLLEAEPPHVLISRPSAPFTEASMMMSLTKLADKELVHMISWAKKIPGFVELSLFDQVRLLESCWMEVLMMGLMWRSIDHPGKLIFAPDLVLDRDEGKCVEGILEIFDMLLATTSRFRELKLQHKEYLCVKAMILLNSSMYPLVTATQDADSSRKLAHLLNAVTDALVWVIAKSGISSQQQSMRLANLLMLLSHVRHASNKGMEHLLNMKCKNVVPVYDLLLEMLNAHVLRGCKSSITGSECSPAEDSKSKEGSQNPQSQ", "experiment": "qHTS assay to identify small molecule agonists of the estrogen receptor beta (ER-beta) signaling pathway (AID 1259377; active = well fitted activation curve with a large enough effect in the signal ratio in the repeat runs, not every such curve was filed as active; the % refers to the signal ratio)", "conditions": "ER-beta-UAS-bla HEK293T, beta-lactamase FRET ratio, 16 h; series mostly up to 92.4 µM; activation: at the top concentration", "summary_of_the_method": "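Agonist mode cell assay in GripTite HEK293T cells expressing an ER-beta fusion that drives beta-lactamase from an Upstream Activator Sequence; 16 hr compound exposure at 37C, then 2 h LiveBLAzer B/G FRET substrate at room temperature, fluorescence read-out.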", "values": [{"smiles": "CN(C)c1cc(NC(=O)CNC(C)(C)C)c(O)c2c1C[C@H]1C[C@H]3[C@H](N(C)C)C(=O)C(C(N)=O)=C(O)[C@@]3(O)C(=O)C1=C2O", "activation": "-1.29% [at 42.5 µM]"}, {"smiles": "O=C[C@@H](O)[C@H](O)[C@H](O)CO", "activation": "4.68%"}, {"smiles": "CCCCS", "activation": "0.562%"}, {"smiles": "C=COCCCCO", "activation": "-3.42%"}, {"smiles": "CN1C(CCl)Nc2cc(Cl)c(S(N)(=O)=O)cc2S1(=O)=O", "note": "(stereo unspecified)", "activation": "-1.01% [at 42.5 µM]"}, {"smiles": "CCCCN1C(=O)c2ccccc2C1=O", "activation": "-0.376%"}, {"smiles": "Cc1cc(=O)oc2cc(O[C@@H]3SC[C@@H](O)[C@H](O)[C@H]3O)ccc12", "activation": "-0.322% [at 42.5 µM]"}, {"smiles": "C/C=C(\\C)C=O", "activation": "0.358%"}, {"smiles": "COc1cnc(NS(=O)(=O)c2ccc(N)cc2)nc1", "activation": "-0.543% [at 42.5 µM]"}, {"smiles": "COC(=O)/C=C(\\C)CCC=C(C)C", "activation": "9.45%"}, {"smiles": "Cc1cc(O)c(Cl)cc1C", "activation": "7.77%"}, {"smiles": "NNC(=O)OCc1ccccc1", "activation": "1.02%"}, {"smiles": "CC(=O)c1c(C)cc(C(C)(C)C)cc1C", "activation": "12.5%"}, {"smiles": "COc1ccc2cc(CCC(C)=O)ccc2c1", "activation": "-0.723% [at 42.5 µM]"}, {"smiles": "CN(C)CCc1c[nH]c2ccc(CS(=O)(=O)N3CCCC3)cc12", "activation": "0.37% [at 42.5 µM]"}, {"smiles": "CCOC(=O)CN1CCCC1=O", "activation": "-1.58% [at 42.5 µM]"}, {"smiles": "CCCCCCCCCCCCCCCCN(C)C", "activation": "-2.39% [at 8.39 µM]"}, {"smiles": "C[C@@H]1NC(=O)[C@@H](N)CNC(=O)[C@H](C2CCNC(N)=N2)NC(=O)/C(=C/NC(N)=O)NC(=O)[C@H](CNC(=O)C[C@@H](N)CCCN)NC1=O", "note": "(stereo partly specified)", "activation": "1.61% [at 0.348 µM]"}, {"smiles": "CCCCC(O)/C=C(C)/C=C/C=C/C(=O)N1CCCC1=O", "note": "(stereo unspecified)", "activation": "1.66% [at 42.5 µM]"}, {"smiles": "CCc1ncc(C)[nH]1", "activation": "6.62%"}, {"smiles": "CCCCCCCCCCCC(C)=O", "activation": "3.73%"}, {"smiles": "CC[C@@]1(c2ccccc2)NC(=O)N(C)C1=O", "activation": "2.09% [at 42.5 µM]"}, {"smiles": "CCCC(=O)OC", "activation": "-0.828%"}, {"smiles": "CC(C)(C)OC=O", "activation": "0.299%"}, {"smiles": "Cc1cc(C)c(N)c(Cl)c1", "activation": "0.799%"}, {"smiles": "C=CCON/C(CCC)=C1\\C(=O)CC(C)(C)C(C(=O)OC)=C1O", "activation": "-0.144%"}, {"smiles": "CN1CCN(C(=O)C2CCCCC2)CC1", "activation": "3.81% [at 42.5 µM]"}, {"smiles": "O=C1c2ccccc2C(=O)N1CO", "activation": "-0.62%"}, {"smiles": "C=CC(C)(CCC=C(C)C)OC(=O)C(C)C", "note": "(stereo unspecified)", "activation": "7.1%"}, {"smiles": "CCOC(=O)CC(C(C)=O)C(C)=O", "activation": "-0.751%"}, {"smiles": "COC(=O)c1cc(Cl)c(NC(C)=O)cc1OC", "activation": "2.52% [at 42.5 µM]"}, {"smiles": "Cc1nnc(C(=O)NC(C)(C)c2nc(C(=O)NCc3ccc(F)cc3)c(O)c(=O)n2C)o1", "activation": "-2.03% [at 42.5 µM]"}, {"smiles": "Cc1ccc2cccnc2c1", "activation": "-0.784%"}, {"smiles": "CCCCN(CCCC)CCCCCCN(CCCC)CCCC", "activation": "-1.19%"}, {"smiles": "CC1(C)S[C@@H]2[C@H](NC(=O)Cc3ccccc3)C(=O)N2[C@H]1C(=O)O", "note": "(tested in a mixture with another compound)", "activation": "-0.594% [at 42.5 µM]"}, {"smiles": "CCN1CCN(C(=O)N[C@@H](C(=O)N[C@@H]2C(=O)N3C(C(=O)O)=C(CSc4nnnn4C)CS[C@H]23)c2ccc(O)cc2)C(=O)C1=O", "activation": "-0.888% [at 42.5 µM]"}, {"smiles": "COc1cc(OC)cc(OC)c1", "activation": "0.788% [at 42.5 µM]"}, {"smiles": "Cc1ccc(N)nc1", "activation": "7.61%"}]}]}
